The list is not random: actives were taken first. Their share in the collection is about 27%.
CYP2C19 inh: blocks human cytochrome P450 2C19; P33261; inhibition, % at 5 µM; AID 778; 21% of 96,000 active; CYP2C19 Supersomes, luciferin-H EGE luminescence, 30 min;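 active means CYP2C19 inhibition above a set limit at 5 µM in the primary screen, cut at about 50% in these data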;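 further: plate controls were negative control wells for no effect and 2.5 mM tranylcypromine positive control for full effect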
Target sequence (P33261 whole entry, looked up): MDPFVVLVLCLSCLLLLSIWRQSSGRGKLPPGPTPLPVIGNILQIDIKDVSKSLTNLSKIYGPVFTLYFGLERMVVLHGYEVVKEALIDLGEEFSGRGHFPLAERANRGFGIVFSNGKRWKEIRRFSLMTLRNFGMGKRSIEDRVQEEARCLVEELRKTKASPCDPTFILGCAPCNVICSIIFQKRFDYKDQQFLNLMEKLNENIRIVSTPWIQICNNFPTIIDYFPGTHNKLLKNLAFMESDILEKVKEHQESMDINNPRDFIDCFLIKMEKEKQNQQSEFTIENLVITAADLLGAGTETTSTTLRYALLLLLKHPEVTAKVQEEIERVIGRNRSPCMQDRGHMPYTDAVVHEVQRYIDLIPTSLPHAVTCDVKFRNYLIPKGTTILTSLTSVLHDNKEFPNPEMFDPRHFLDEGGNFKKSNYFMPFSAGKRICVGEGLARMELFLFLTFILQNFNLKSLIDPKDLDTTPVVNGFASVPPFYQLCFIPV
sEH inh: soluble epoxide hydrolase (human) inhibition; AID 707; 0.34% of 91,000 active; recombinant human sEH enzymatic activity assay; P34913; inhibition, % at 2 µM; in the data active means inhibition above about 80%
CYP2C9 inhib: inhibitors of human CYP2C9; P11712; CYP2C9 Supersomes, luciferin-H conversion, luminescence; inhibition, % at 5 µM; 20% of 96,000 active;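 active means blocking of liver enzyme CYP2C9 beyond about 50% at 5 µM, limit read from the data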
sEH act: increases human soluble epoxide hydrolase activity. 0.04% of 91,000 active. purified human sEH enzymatic activity, activator screen. P34913. AID 717. activation, % at 2 µM; in the data active means activation above about 37%
CYP2C19 act: cytochrome P450 2C19 (human) activation | 96,000 tested, under 10 active | activation factor at 5 µM | AID 1025 | recombinant CYP2C19, luciferin-H EGE luminescence; active compounds read high; 0 = fully inhibited enzyme, 1 = untreated enzyme;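 active means activation factor of at least 2 at 5 µM in the primary screen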;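 further: 0 = wells with 2.5 mM tranylcypromine and 1 = vehicle-only wells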
CYP2C9 act: activators of human CYP2C9; 1.4% of 96,000 active; recombinant CYP2C9, luciferin-H conversion, luminescence; active compounds read high; factor 1 = untreated enzyme, 0 = blocked; activation factor at 5 µM; P11712; AID 1024;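 active means activation factor of 2 or more for CYP2C9 at a 5 µM dose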;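 further: 0 = sulfaphenazole-blocked wells and 1 = vehicle-only wells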
Starred values were filed as active, the others as inactive; · = no result given.

SMILES	CYP2C19 inh	sEH inh	CYP2C9 inhib	sEH act	CYP2C19 act	CYP2C9 act
CC(C)N(C)C1CCN(C(=O)Nc2ccc(Cl)c(Cl)c2)CC1	-19	·	-18	·	1.2	1.2
COC(=O)CSc1nnc(-c2ccc(S(=O)(=O)NCc3cccs3)cc2)o1	12	1	34	-1	0.9	0.7
CCCc1[nH][nH]c(=O)c1C(c1ccc(Br)cc1)C(C#N)C#N (centres undefined)	43	16	61*	-16	0.6	0.4
CN(C)c1cccc(-c2nnc(SCCCC#N)o2)c1	13	-26	-9	27	0.9	1.1
CC(NC(=O)c1ccccc1NC(=O)CSc1nnnn1C)c1ccccc1 (centres undefined)	12	-6	62*	9	0.9	0.4
O=C(COc1ncnc2ccc(Br)cc12)NCc1ccc2c(c1)OCO2	-5	-4	18	2	1.1	0.8
COc1ccccc1CNC(=O)CNCC1CCCO1 (centres undefined)	42	·	-30	·	0.6	1.3
Nc1c(Br)cc(Br)c(N2CCCC2=O)c1Br	54*	·	-327	·	0.5	4.3*
COc1c(Cl)ccc(Cl)c1C(=O)OCC(=O)O	9	·	0	·	0.9	1
COc1ccc(C2c3c(ncn(CCN4CCOCC4)c3=N)Oc3ccc4ccccc4c32)cc1OC (centres undefined)	14	0	25	1	0.9	0.7
O=C(COc1ccc([N+](=O)[O-])cc1)NCc1ccccc1	·	-13	16	10	·	0.8
COC(=O)C1=C(C)Nc2ncnn2C1c1ccc(OCc2ccccc2)cc1 (centres undefined)	-11	·	-1	·	1.1	1
CCOC(=O)C1=C(C)Nc2nc(=S)[nH]n2C1c1ccc(Cl)cc1 (centres undefined)	37	-7	28	5	0.6	0.7
COc1ccccc1CN1CCSCC1	18	-6	6	6	0.8	0.9
Cc1ccccc1C(=O)O/N=C1\CCS(=O)(=O)c2sccc21	3	-14	2	12	1	1
CCc1nn(CCCC(=O)N2CCc3ccccc3C2)c(=O)c2cc3occc3n12	80*	·	8	·	0.2	0.9
OC1CCN(Cc2cccc(Oc3ccccc3)c2)CC1	11	·	2	·	0.9	1
Cc1ccc(C(=O)COC(=O)CCC(=O)Nc2cc(Cl)ccc2Cl)cc1[N+](=O)[O-]	12	-14	-2	18	0.9	1
Cn1c(SCCCC(=O)c2ccc(F)cc2)nnc1-c1ccncc1	71*	8	59*	-4	0.3	0.4
Cc1ccc(N2C(=O)N(CC(=O)N3CCCc4ccccc43)C(=O)C2C)cc1 (centres undefined)	12	-10	4	12	0.9	1
CCCCCC(=O)NC(NC(=S)Nc1ccc(S(N)(=O)=O)cc1)C(Cl)(Cl)Cl (centres undefined)	60*	10	93*	-12	0.4	0.1
CC(=O)NC1(c2ccccc2)CCN(c2nc(C)cc(C)n2)CC1	93*	·	97*	·	0.1	0
Cc1c(C(=O)N2CCN(c3ccccn3)CC2)oc2ccccc12	85*	3	41	-2	0.1	0.6
CCCCOC(=O)C1=C(C)NC2=C(C(=O)CCC2)C1c1cc(OC)ccc1OC (centres undefined)	63*	-2	85*	3	0.4	0.2
CCCCOC(=O)Sc1nc2ccccc2o1	58*	2	52*	-2	0.4	0.5
SMILES	CYP2C19 inh	sEH inh	CYP2C9 inhib	sEH act	CYP2C19 act	CYP2C9 act
Cn1nc(-c2ccc(Cl)cc2)nc2c(=O)n(C)c(=O)nc1-2	98*	-8	93*	7	0	0.1
Cc1ccc(S(=O)(=O)N2CCCC(NC(=O)N3CCN(c4ccccc4)CC3)C2)cc1 (centres undefined)	74*	11	32	-9	0.3	0.7
O=C(c1ccccc1Nc1ccc(SC(F)F)cc1)N1CCCCCC1	84*	-11	60*	11	0.2	0.4
Cc1ccc(-n2c(CSc3nc(C)cc(C)n3)nnc2SCC(=O)N2CCCC2)cc1	-4	-4	3	4	1	1
CCOC(=O)c1c(NC(=O)C2c3ccccc3Oc3ccccc32)sc(C(N)=O)c1C	46	2	78*	-2	0.5	0.2
Cc1ccc(NC(=O)N(Cc2ccco2)Cc2cc3cc(C)cc(C)c3nc2Cl)cc1	19	32	50*	-33	0.8	0.5
O=C(NCc1ccco1)C(c1ccco1)N(CCc1ccccc1)C(=O)Cn1nnc2ccccc21 (centres undefined)	8	-7	-4	6	0.9	1
O=c1/c(=C/c2ccccn2)sc2nc3ccccc3n12	71*	-1	54*	-1	0.3	0.5
COc1ccc(N(CC(=O)O)S(=O)(=O)c2cccnc2)cc1	-20	-16	-23	13	1.2	1.2
O=C(NCc1ccncc1)Nc1ccccc1	54*	10	34	-9	0.5	0.7
Cc1ccc(-c2cc(C(=O)NCc3ccco3)c3ccccc3n2)o1	-6	-10	15	11	1.1	0.8
COc1ccc(-c2nnc(SCC(=O)NC(C)c3ccccc3)o2)cc1 (centres undefined)	59*	-1	-32	1	0.4	1.3
COc1ccc(S(=O)(=O)Nc2ccc(Oc3ncccn3)c(Cl)c2)cc1	100*	-30	98*	34	0	0
COc1ccc(CCNC(=O)c2ccc(NS(=O)(=O)c3c(C)noc3C)cc2)cc1OC	11	8	64*	-6	0.9	0.4
COC(=O)CCC(=O)c1oc2ccccc2c1NC(=O)CCCN1C(=O)c2ccccc2C1=O	12	7	48	-8	0.9	0.5
Cc1ccccc1CN1C(=O)C(O)(CC(=O)c2ccncc2)c2ccccc21 (centres undefined)	90*	-1	41	2	0.1	0.6
COc1cc(CNc2ccc(C)c(C)c2)cc(OC)c1OC	91*	·	58*	·	0.1	0.4
CCOc1ccc(NS(=O)(=O)c2ccc(NC(C)=O)c(OC)c2)cc1	52*	-3	25	2	0.5	0.7
COc1ccccc1NC(=O)C(=O)NNC(=O)c1ccco1	-4	2	-11	1	1	1.1
CCN(CC)C(=O)CC(c1ccccc1)c1ccco1 (centres undefined)	21	-7	5	8	0.8	1
CCc1ccc(C2=NN(c3ccc(S(N)(=O)=O)cc3)C(c3ccc(F)cc3)C2)cc1 (centres undefined)	45	-17	38	21	0.6	0.6
Cc1ccc(C(=O)Nc2ccc3cn[nH]c3c2)cc1S(=O)(=O)N1CCCCC1	-8	39	92*	-39	1.1	0.1
COc1ccccc1S(=O)(=O)Nc1cccc(-c2nnc3n2CCCCC3)c1	8	-3	12	6	0.9	0.9
c1ccc(-c2csc3ncn4nnnc4c23)cc1	12	0	11	2	0.9	0.9
Cc1cc(NC(=O)C2C3C(=O)N(Cc4ccc(Cl)cc4)C(C(=O)NC(C)(C)C)C34C=CC2(C)O4)no1 (centres undefined)	-19	3	-18	-4	1.2	1.2
